p97 ATPase inh – inhibitors of human p97 ATPase, primary screen, biochemical. recombinant p97 ATPase, Kinase-Glo ATP luminescence, 3 h. inhibition, % at 8 µM. hit rate 0.42% among 220,000; in the data active = inhibition above about 15%;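 note: 0% = DMSO vehicle and 100% = wells lacking enzyme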
PGE2 EP2 inh – human EP2 receptor antagonists, primary screen, TR-FRET cAMP, C6 glioma cells; Prostaglandin E2 receptor EP2 subtype (Homo sapiens), P43116; inhibition, % at 25 µM; hit rate 0.52% among 260,000; C6 glioma cells expressing human EP2; cells stimulated with saturating PGE2;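 active = percent inhibition above 40 after rounding to a whole number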;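 note: rat C6 glioma host cells with rolipram phosphodiesterase inhibitor present; the protocol text gives 20 µM as final concentration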
Target sequence (P43116 whole entry, looked up): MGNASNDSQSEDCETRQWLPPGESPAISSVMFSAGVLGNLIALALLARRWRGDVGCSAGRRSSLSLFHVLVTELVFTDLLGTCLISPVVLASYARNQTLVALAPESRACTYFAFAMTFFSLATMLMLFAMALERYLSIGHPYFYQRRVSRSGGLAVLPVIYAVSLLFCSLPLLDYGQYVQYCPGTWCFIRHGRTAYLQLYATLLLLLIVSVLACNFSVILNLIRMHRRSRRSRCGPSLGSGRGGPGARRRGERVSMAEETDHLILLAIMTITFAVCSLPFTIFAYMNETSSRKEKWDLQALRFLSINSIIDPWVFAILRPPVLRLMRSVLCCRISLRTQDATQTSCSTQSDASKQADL
Arbovirus inh – antivirals against arbovirus infection, primary screen, cell-based, full library, 10K replicate subset. arbovirus infection cell-based antiviral screen. AID 1251, 2008. hit rate 0.37% among 200,000. inhibition, % at 10 µM; in the data active = inhibition above about 30%
Hck Nef HTS – inhibitors of Nef-activated human Hck kinase, primary screen, biochemical, Z-Lyte FRET, 384-well, Hck-YEEI; Tyrosine-protein kinase HCK (Homo sapiens), P08631; Recombinant Hck-YEEI plus Nef, Z-Lyte FRET kinase assay; inhibition, % at 20 µM; hit rate 0.68% among 220,000; AID 463187, 2010;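 active = Hck-Nef kinase inhibition above about 50%, limit read from the data; inactive = inhibition below that limit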;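 note: 0% = DMSO with Hck plus Nef and 100% = Hck alone without Nef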
EP2 modulator – EP2 receptor modulators, cAMP readout, primary screen, cell-based, HTRF cAMP, PGE2 stimulation; Prostaglandin E2 receptor EP2 subtype (Homo sapiens), P43116; EP2-expressing cells, cAMP HTRF FRET, PGE2 co-stimulation; induction, % at 25 µM; hit rate 0.83% among 260,000;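 active = compounds whose cAMP rise, as percent of the full-agonist control response, exceeds 60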;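 note: rat C6 glioma line stably carrying human EP2 under a CMV promoter; the protocol text gives 20 µM as final concentration; 100% = response of wells given 1 µM PGE2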
Numbers without * were called inactive; . = no result given; ! = repeats disagree. Most compounds without a hit are left out; they make up all but 2.4% or so of the library.

SMILES	p97 ATPase inh	PGE2 EP2 inh	Arbovirus inh	Hck Nef HTS	EP2 modulator
CC1C/C(=C/c2ccco2)C(=O)/C(=C/c2ccco2)C1 (stereo unspecified)	1.2	10.4	5.2	66.6*	50.2
N#C/C(=C\Nc1ccccc1O)c1nc2ccccc2o1	3.9	54.2*	-35.9	3.4	-105.3
CCOC(=O)c1cc2c(=O)n3ccccc3nc2n(CCCOC)c1=NC(C)=O	-2.0	.	-4.0	172.9*	11.6
CCOC(=O)c1c(NC(=O)CSc2nnnn2-c2ccccc2)sc2c1CCC(C)C2 (stereo unspecified)	1.1	9.3	-6.2	-0.6	39.3
Cc1ccccc1NC1=NC(=S)N(c2ccccc2)C12CCCCC2	2.8	9.2	-12.5	4.2	62.0*
NC(=O)c1cc([N+](=O)[O-])ccc1NCc1cccnc1	-3.5	3.9	37.0*	25.4	-34.1
c1csc(C2=Nn3c(nnc3-c3ccncc3)SC2)c1	3.8	17.0	29.6	2.4	19.5
Cn1c(SCC(=O)c2ccccc2F)nnc1-c1ccco1	.	3.6	.	.	-27.5
C=CCn1c(SCC(=O)OCC)nc2c1c(=O)n(C)c(=O)n2C	.	11.7	.	.	-54.1
O=C(O)c1ccc(COc2ccccc2Cl)cc1	5.0	5.6	-0.6	1.7	-3.5
COCCn1c(SCC(=O)N2CCN(c3ccccc3OC)CC2)nnc1-c1ccco1	.	10.7	.	.	16.0
CCC(C)(C)n1nnnc1CN(Cc1ccccc1OC)Cc1cc2cc(C)ccc2[nH]c1=O	.	7.6	.	.	47.5
CCCCC(=O)Nc1sc2c(c1-c1nc3ccccc3s1)CCN(C(C)=O)C2	-0.6	7.8	-39.6	66.0*	38.8
O=C(O)[C@H](Cc1ccc(O)c([N+](=O)[O-])c1)N1C(=O)c2ccccc2C1=O	.	50.7*	.	.	10.3
CC(=O)N(C1=C(Cl)C(=O)c2ccccc2C1=O)C1CCCCC1	7.9	124.0*	.	-39.5	-30.1
COC1=CC(=O)C(O)=C(CCCCCCC/C=C/CCCCCCCC2=C(O)C(=O)C=C(OC)C2=O)C1=O	.	54.5*	.	.	.
CSc1nc(Cc2ccc(Cl)cc2)nc2ccccc12	-0.6	3.1	0.7	0.5	56.8
CCN1/C(=C/c2ccc3cc(C)cc(C)c3[n+]2CC)Sc2cc(C)ccc21	-6.9	110.2*	-35.1	22.3	-49.0
COc1cc(C(=O)Nc2nc(-c3ccc(C)cc3)cs2)ccc1OCC(=O)N1CCOCC1	-1.9	6.7	90.8*	-1.4	-58.8
Cc1cc(O)ccc1Nc1nc(-c2cccs2)cs1	5.5	12.1	-25.8	57.4*	15.7
CC(C)(O[C@@H]1O[C@H](CO)[C@@H](O)[C@H](O)[C@H]1O)[C@H]1Cc2cc3ccc(=O)oc3cc2O1	-3.0	18.7	30.4*	-7.4	0.0
CC(C)CCSc1cc(NCCO)c([N+](=O)[O-])c2nonc12	3.4	4.2	14.9	12.3	-28.0
Cc1nc2c(-c3ccc(F)cc3)c(C)nn2c(NCCO)c1C	.	.	.	.	-28.0
O=C(O)c1cnc(-c2ccccc2)nc1Sc1ccc(Cl)cc1	-0.7	2.4	65.6*	2.2	41.0
C=CCSC1=N/C(=C\c2cc(OCC)c(OC(C)=O)c([N+](=O)[O-])c2)C(=O)S1	7.4	3.4	3.9	83.5*	17.1
SMILES	p97 ATPase inh	PGE2 EP2 inh	Arbovirus inh	Hck Nef HTS	EP2 modulator
CCn1c(SCC(=O)Nc2cc(C)ccc2C)nnc1-c1ccoc1C	.	14.7	.	.	2.1
Cc1cc2cc(CN(CCc3ccccc3)Cc3nnnn3C3CCCCC3)c(=O)[nH]c2cc1C	.	9.8	.	.	65.7*
CC(C)C(OC(=O)c1ccc2c(c1)NC(=O)C(C)(C)O2)C(=O)NC1CCCCC1 (stereo unspecified)	.	7.1	.	.	-13.0
C=CCNC(=O)[C@H]1C=CCN1C(=O)Nc1ccc(F)cc1	.	8.2	.	.	-20.9
COc1ccc(CN(Cc2cccn2C)S(=O)(=O)c2ccc(F)cc2)cc1	-0.6	9.8	.	0.8	13.3
Cc1ccc(C(=O)C2=C(O)C(=O)N(Cc3ccccc3)C2c2cccnc2)o1 (stereo unspecified)	3.0	17.2	0.6	-0.4	61.3*
COc1cc(Cn2c(-c3nonc3N)nc3ccccc32)ccc1C	-5.6	16.8	-16.6	-2.0	24.0
CCOC(=O)CCSc1n[nH]c(=S)s1	2.0	11.6	.	-107.7	30.3
Cc1ccc2c(c1)N(CC(=O)N1c3ccccc3Sc3ccccc31)C(=O)CO2	.	9.0	.	.	63.2*
CC(C(=O)O)n1cc([N+](=O)[O-])cn1 (stereo unspecified)	.	6.5	.	.	12.7
Cn1c(=O)oc2cc(S(=O)(=O)Nc3ccccc3OCCN3CCCC3)ccc21	.	10.0	.	.	-14.0
COc1ccccc1NC(=O)Cn1cnc2sc(C(=O)Nc3ccccc3)c(C)c2c1=O	.	8.6	.	.	-111.1
CCc1ccc2[nH]c(=O)c(CN(Cc3ccccc3OC)Cc3nnnn3C(C)(C)CC)cc2c1	.	22.2	.	.	61.4*
CCOC(=O)c1ccc(NC(=O)COC(=O)c2ccco2)cc1	.	4.6	.	.	-46.2
CC1(c2ccccc2NC(=O)c2cccs2)CC1	.	9.9	.	.	64.9*
CCOC(=O)c1cc2c(=O)n3ccccc3nc2n(C(C)C)c1=NC(=O)c1ccco1	2.7	12.5	7.0	105.8*	-12.4
CC(C)(C)n1nnnc1C(c1ccc(C(F)(F)F)cc1)N(Cc1ccc(F)cc1)Cc1ccco1 (stereo unspecified)	-5.1	2.5	32.2*	-9.8	10.8
CC(C)C1Nc2ccc(C(=O)O)cc2C2C=CCC21 (stereo unspecified)	5.2	6.2	15.4	38.2	50.0
COc1ccc(-n2c3c(cc(C(=O)Nc4ccccc4)c2=O)C(=O)CC(C)(C)C3)cc1	.	11.4	.	.	16.3
O=C(c1ccc(F)cc1)N1CCC(Cn2nc(-c3ccccc3)ccc2=O)CC1	.	.	.	.	-68.8
CCCOC(=O)Cn1cnc2sc3c(c2c1=O)CCC(C)C3 (stereo unspecified)	.	6.5	.	.	-13.8
CCCc1cc(=O)oc2cc(C)c(CN3CCCC3)c(O)c12	7.2	.	4.2	2.0	25.7
Cc1ccc(-c2nc3cc(N)ccc3o2)c(C)c1	-1.1	41.3*	-10.3	3.2	5.2
CC(C)(C)c1cc(NCc2ccccn2)n2ncc(-c3ccccc3)c2n1	-5.9	4.8	.	1.9	62.1*
CCC(C)(C)n1nnnc1C(c1cccnc1)N1CCC(Cc2ccccc2)CC1 (stereo unspecified)	-1.5	6.3	2.6	25.7	-31.1
CC1CCCC(C)N1C(=O)CSc1nc(-c2cccs2)cc(C(F)(F)F)n1 (stereo unspecified)	.	13.2	.	.	7.6
CCN=C1S/C(=C\c2ccc(-c3cccc(C(=O)O)c3)o2)C(=O)N1CC	6.2	0.9	40.8*	32.3	47.2
CCOC(=O)C(C)On1c(-c2ccccc2)nc2ccc([N+](=O)[O-])cc21 (stereo unspecified)	-5.7	14.4	-3.6	2.6	62.1*

Screening results deposited in PubChem by several laboratories.
